The whole screen tested about 5,500 compounds, of which about 2,000 (36%) were called active. Another 18% or so got no clear call; they are omitted. Cut-off read from the data, not from the text of the source: active = normalized growth mostly below about 0.91 (no sharp cut-off); inconclusive = no clear call, values can overlap the other calls; inactive = mostly above about 0.92. The list shows a part of the results.
Experiment: chemical genetic growth profiling, strain panel (AID 1159580);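 note: tested at 20 µM; growth read once vehicle control cultures reached saturation at 30 °C; 1 = growth at the plate median or of vehicle wells; lower values mean less growth of the strain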
Conditions: growth OD

Measured: normalized growth

Cc1cc(C)c2c(-n3cccc3)c(C(=O)c3ccc(Cl)cc3)sc2n1
inactive: S. cerevisiae deletion strains, locus YAL013W, strain DEP1, stronger effect = lower value 0.996 | S. cerevisiae deletion strains, locus YBR229C, strain ROT2, stronger effect = lower value 1.01 | S. cerevisiae deletion strains, locus YCL061C, strain MRC1, stronger effect = lower value 1 | S. cerevisiae deletion strains, locus YDL101C, strain DUN1, stronger effect = lower value 0.979 | S. cerevisiae deletion strains, locus YDR150W, strain NUM1, stronger effect = lower value 0.9 | S. cerevisiae deletion strains, locus YEL061C, strain CIN8, stronger effect = lower value 1 | S. cerevisiae deletion strains, locus YGR078C, strain PAC10, stronger effect = lower value 1.01 | S. cerevisiae deletion strains, locus YGR229C, strain SMI1, stronger effect = lower value 0.99 | S. cerevisiae deletion strains, locus YHR030C, strain SLT2, stronger effect = lower value 0.884 | S. cerevisiae deletion strains, locus YHR087W, strain rtc3, stronger effect = lower value 0.98 | S. cerevisiae deletion strains, locus YJL187C, strain SWE1, stronger effect = lower value 1.01 | S. cerevisiae deletion strains, locus YJR043C, strain POL32, stronger effect = lower value 1.01 | S. cerevisiae deletion strains, locus YJR075W, strain HOC1, stronger effect = lower value 0.987 | S. cerevisiae deletion strains, locus YLR039C, strain RIC1, stronger effect = lower value 0.903 | S. cerevisiae deletion strains, locus YLR058C, strain SHM2 (second series), stronger effect = lower value 1.01 | S. cerevisiae deletion strains, locus YLR085C, strain ARP6, stronger effect = lower value 0.961 | S. cerevisiae deletion strains, locus YLR262C, strain YPT6, stronger effect = lower value 0.95 | S. cerevisiae deletion strains, locus YML094W, strain GIM5, stronger effect = lower value 0.935 | S. cerevisiae deletion strains, locus YMR219W, strain ESC1, stronger effect = lower value 1.01 | S. cerevisiae deletion strains, locus YMR263W, strain SAP30, stronger effect = lower value 0.997 | S. cerevisiae deletion strains, locus YMR307W, strain GAS1, stronger effect = lower value 0.891 | S. cerevisiae deletion strains, locus YNL153C, strain GIM3, stronger effect = lower value 0.984 | S. cerevisiae deletion strains, locus YNL298W, strain CLA4 (second series), stronger effect = lower value 0.984 | S. cerevisiae deletion strains, locus YNL322C, strain KRE1, stronger effect = lower value 0.997 | S. cerevisiae deletion strains, locus YNR030W, strain Alg12, stronger effect = lower value 0.95 | S. cerevisiae deletion strains, locus YPL055C, strain LGE1, stronger effect = lower value 0.957 | S. cerevisiae deletion strains, locus YPL241C, strain CIN2, stronger effect = lower value 1 | S. cerevisiae deletion strains, locus YPR135W, strain CTF4, stronger effect = lower value 0.893 | S. cerevisiae strains, strain wild type, stronger effect = lower value 0.986

— PubChem BioAssay AID1159580 (chemical genetic matrix, 2015)
